From PubChem BioAssay
Hits are enriched below; roughly 7.9% of the tested compounds scored in any of these assays.
Cav3 T inh = human Cav3.2 channel inhibition, primary screen | O95180 | Cav3.2-expressing cells, Fluo-4 calcium fluorescence FDSS; stronger effect = lower value | B-score at 10 µM | 100,000 compounds, 4% hits;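 active = single-dose well whose peak fluorescence ratio is a statistical outlier from its plate by either plate-standardised score or position-corrected B-score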
PLAP activator = activators of human placental alkaline phosphatase; P05187; purified PLAP enzyme, luminescent substrate read-out; stronger effect = higher value; activation fold at 20 µM; 96,000 compounds, 1.2% hits; in the data active = activation fold above about 2
HER2 expr 66K = Her2 kinase expression inhibition. SKBR-3 HER2 protein level, AlphaScreen, 18-24 h; stronger effect = lower value. HER2 level % of control, % at 10 µM. 65,000 compounds, 0.69% hits;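 active = HER2 level under 5% of the carrier-only control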;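 note: 100% = DMSO carrier and 0% = 500 nM PU-H71 HSP90 inhibitor; lower value means stronger loss of Her2 protein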
M1 antag = M1 muscarinic receptor (rat) antagonism; P08482; CHO-M1 cells, Fluo-4 calcium, ACh EC80 antagonist mode; stronger effect = lower value; B-score at 10 µM; 64,000 compounds, 3.4% hits;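 active = calcium fluorescence response, raw or row-and-column corrected B-score, differing from the plate sample mean either way at a set confidence level, mostly lower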
Target sequence (P08482 whole entry, looked up): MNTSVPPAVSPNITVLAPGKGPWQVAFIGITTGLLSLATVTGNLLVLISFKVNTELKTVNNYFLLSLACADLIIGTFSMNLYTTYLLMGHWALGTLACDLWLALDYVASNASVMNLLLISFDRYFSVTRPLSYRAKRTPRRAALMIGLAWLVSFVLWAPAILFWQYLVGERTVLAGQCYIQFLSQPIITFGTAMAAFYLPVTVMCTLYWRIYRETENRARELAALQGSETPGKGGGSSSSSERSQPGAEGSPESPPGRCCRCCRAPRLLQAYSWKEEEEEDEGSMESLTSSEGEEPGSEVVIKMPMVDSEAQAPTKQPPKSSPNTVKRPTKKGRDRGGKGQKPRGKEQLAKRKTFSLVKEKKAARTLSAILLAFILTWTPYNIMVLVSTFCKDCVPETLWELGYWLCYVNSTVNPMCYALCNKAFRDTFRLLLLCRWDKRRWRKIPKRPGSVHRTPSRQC
M1 agonist = agonists of M1 muscarinic receptor; CHO-M1 cells, Fluo-4 calcium fluorescence, agonist mode; stronger effect = higher value; AID 626; 64,000 compounds, 3% hits; B-score at 10 µM;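 active = fluorescence rise, raw or as B-score row- and column-corrected plate score, outside the 99.7% band of its plate's samples, either direction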
* = called active by the depositor.

`Cc1ccc2nc(NC(=O)Cc3cccs3)sc2c1` gave Cav3 T inh -3.6* and PLAP activator 1.2.
`Cc1ccccc1C(=O)NNC(=S)NC(=O)c1ccc(Cl)cc1Cl` gave Cav3 T inh -4* and PLAP activator 1.1.
O=C(NCC1CCCO1)c1ccc2c(c1)S(=O)(=O)c1ccccc1C2=O (stereo not given) was read as Cav3 T inh 0.86.
CCCCNC(=O)N(O)C1N(CCCC)C(=O)N(CC(=O)OC)C1(C)C (stereo not given) was read as Cav3 T inh 0.43.
For CC(C)c1cc(C(C)C)c(S(=O)(=O)N2c3ccccc3[C@@]3(Br)C[C@H]4C(=O)N[C@@H](Cc5ccccc5)C(=O)N4[C@@H]23)c(C(C)C)c1 the results were Cav3 T inh -1.5.
O=C(CCc1nc2ccccc2[nH]1)Nc1ccccc1F was read as Cav3 T inh 0.49.
For COc1ccc(N(CC(=O)Nc2ccc(S(=O)(=O)N3CCOCC3)cc2)S(=O)(=O)c2ccccc2)cc1 the results were Cav3 T inh -1.1 and PLAP activator 1.1.
CCCCSc1nc(NCc2ccco2)c2c3c(sc2n1)COC(C)(C)C3 was read as Cav3 T inh -5.7* and PLAP activator 1.
CC(=O)N1CCc2cc(S(=O)(=O)NC3CCCc4ccccc43)ccc21 (stereo not given) was read as Cav3 T inh -0.024, HER2 expr 66K 75, M1 antag 0.0046 and M1 agonist 0.88.
Screening CCOC(=O)C1=C(C)Nc2nc(SCC)[nH]c(=O)c2C1c1ccncc1 (stereo not given) returned PLAP activator 1, HER2 expr 66K 78, M1 antag 0.19 and M1 agonist -0.57.
For CCC(=O)Nc1cc(NC(=O)CSc2ncc(-c3ccc(F)cc3)n2Cc2ccco2)ccc1C the results were Cav3 T inh -8.8*, PLAP activator 1.7, HER2 expr 66K 89, M1 antag -0.1 and M1 agonist 0.24.
Cc1cc(C)cc(N2C(=O)CC(Sc3nnnn3-c3ccccc3)C2=O)c1 (stereo not given) was read as Cav3 T inh -0.083 and PLAP activator 1.2.
CCN(CC)S(=O)(=O)c1ccc(NC(=O)CN(c2ccc(OC)cc2OC)S(C)(=O)=O)cc1 was read as Cav3 T inh -6.6*, PLAP activator 1.6, HER2 expr 66K 134, M1 antag 0.35 and M1 agonist 0.54.
`CCOC(=O)N1CCC(N2CCN(S(=O)(=O)c3ccc(Cl)cc3)CC2)CC1` gave Cav3 T inh 1.4 and PLAP activator 2*.
Screening CCOC(=O)N1CCN(C(=O)CCCn2c(=O)[nH]c3ccccc3c2=O)CC1 returned Cav3 T inh 0.27, PLAP activator 1.1, HER2 expr 66K 109, M1 antag 0.025 and M1 agonist -1.1.
For CCCn1c(NC(=O)c2ccc(Cl)c(S(=O)(=O)N3CCCC3)c2)nc2ccccc21 the results were Cav3 T inh -3.1, PLAP activator 1.5, HER2 expr 66K 64, M1 antag 0.12 and M1 agonist 0.056.
CCCc1nc2ccccc2n1CCOC was read as Cav3 T inh -0.0066 and PLAP activator 1.
For C=C(C)CNC(=S)NNC(=O)c1ccco1 the results were PLAP activator 2*.
For CCc1ccc2c(CN3CCc4ccccc43)cc(=O)oc2c1 the results were Cav3 T inh -2.6, PLAP activator 1, HER2 expr 66K 60, M1 antag -0.023 and M1 agonist -0.47.
For C/C=C/C=C/C(=O)N1CC[C@]23c4ccccc4N[C@H]4N(C)c5cccc6c5[C@]42CCN([C@H]6C2OC2(C)C)[C@H]13 (stereo not given in full) the results were Cav3 T inh -4.5*.
For COc1ccc(CN(C(=O)CSc2nnc(-c3ccccc3C)o2)c2ccc(F)cc2)cc1 the results were Cav3 T inh -4.7*.
O=C1c2ccccc2C(Nc2ccc3c(c2)OCO3)N1Cc1ccco1 (stereo not given) was read as Cav3 T inh -2.5, HER2 expr 66K 84, M1 antag -1.2 and M1 agonist 0.27.
Screening O=C(NOC(=O)c1ccccc1Cl)c1cccs1 returned Cav3 T inh 0.0062 and PLAP activator 1.1.
For CCCCNC(=O)CN(CCc1ccccc1)S(C)(=O)=O the results were Cav3 T inh -5.3* and PLAP activator 1.
For CCN(CC)CCNc1nc2c(c(=O)[nH]c(=O)n2C)n1CC(O)COc1ccc(Cl)cc1Cl (stereo not given) the results were Cav3 T inh 0.47, PLAP activator 2*, HER2 expr 66K 106, M1 antag -0.63 and M1 agonist 1.6.
CC1CCC(NC(=O)CN2C(=O)C3CCCN3c3ncc(Cl)cc32)CC1 (stereo not given) was read as Cav3 T inh -6.5*, PLAP activator 1.4, HER2 expr 66K 89, M1 antag -0.31 and M1 agonist 1.1.
